Reference: PubChem BioAssay (NCI)
Compounds without any hit were thinned out: in the full panel of roughly 79,000, 15% have a hit. No stated cut-off is given here; in the data, active means growth inhibition above about 70%; inactive means the rest.

Legend:
[1] = NCI Yeast Anticancer Drug Screen. Data for the rad50 strain (AID 155);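 further: 0% = growth of vehicle-only cultures of the same strain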; settings: S. cerevisiae rad50 strain growth inhibition; at 50.0 µM; hits give high values
In short: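 Readout: growth inhibition relative to vehicle-treated cultures. Compound exposure was carried out in a genetically defined yeast strain deficient in DNA damage repair.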

[2] = NCI Yeast Anticancer Drug Screen. Data for the mec2-1 strain (AID 157); settings: S. cerevisiae mec2-1 strain, at 50.0 µM, hits give high values
In short: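 Yeast mec2-1 mutant treated with compound. Readout: growth inhibition vs vehicle controls.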

[3] = NCI Yeast Anticancer Drug Screen. Data for the sgs1 mgt1 strain (AID 161);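 further: 0% = growth of cultures given vehicle only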; settings: S. cerevisiae sgs1 mgt1 strain, at 50.0 µM, hits give high values
In short: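 Test agents were incubated with a DNA-repair-mutant yeast strain. Growth was then read and compared against vehicle-treated controls.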

[4] = NCI Yeast Anticancer Drug Screen. Data for the cln2 rad14 strain (AID 165);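 further: 0% = growth equal to vehicle treated cultures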; settings: S. cerevisiae cln2 rad14 strain, at 50.0 µM, hits give high values
In short: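 cln2 rad14 yeast strain; compound exposure; growth inhibition read vs vehicle controls.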

[5] = NCI Yeast Anticancer Drug Screen. Data for the bub3 strain (AID 167); settings: S. cerevisiae bub3 mutant strain, at 50.0 µM, hits give high values
In short: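 Readout: yeast growth inhibition, expressed relative to vehicle-only wells. The test organism is a mutant strain from a panel with lesions in DNA repair or checkpoint genes.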

[6] = NCI Yeast Anticancer Drug Screen. Data for the mlh1 rad18 strain (AID 175); settings: S. cerevisiae mlh1 rad18 strain growth inhibition; at 50.0 µM; hits give high values
In short: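 Yeast w/ defined DNA-repair lesions; compound exposure; growth vs vehicle controls → % inhibition.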

Measured: growth inhibition

CC1(C)N=C(N)N=C(N)N1c1ccc(-c2ccccc2)cc1
inactive: [1] 2.95% | [2] 0.9% | [3] 20.5% | [4] -0.75% | [5] 32.5% | [6] 19.5%

CCOC(=O)/N=c1/nc(N(C)C)ss1
inactive: [1] -18.9% | [2] -29.6% | [3] 4.15% | [4] -19.6% | [5] -9.4% | [6] -5.05%

COc1ccc2nc(NC(=O)Nc3ccc(Cc4ccc(NC(=O)Nc5nc6ccc(OC)cc6s5)cc4)cc3)sc2c1
inactive: [1] -14.4% | [2] -19.6% | [3] -10.3% | [4] 10.3% | [5] -8.65% | [6] -12%

Cc1cc(N(CCCOS(C)(=O)=O)CCCOS(C)(=O)=O)ccc1C=Nc1cc(Cl)c(O)c(Cl)c1
inactive: [1] 31.7% | [2] 21.4% | [3] 62.8% | [4] 8.65% | [5] 34.7% | [6] 54.5%

C/C=C(\C)C(C#N)(CCCC)C(=O)OCC (stereo unspecified)
inactive: [1] 0.3% | [2] -17.2% | [3] -6.35% | [4] -14.7% | [5] -25.4% | [6] -24.2%

Nc1c(S(=O)(=O)O)cc2cc(S(=O)(=O)O)ccc2c1N
inactive: [1] 9.9% | [2] -12.6% | [3] 6% | [4] -15.7% | [5] 17.8% | [6] 24.9%

COc1ccc(/C(Br)=C2\OC(=O)c3ccccc32)cc1
inactive: [1] -7.95% | [2] -19.9% | [3] -13.4% | [4] -35.1% | [5] 18.4% | [6] -6.9%

CC1(O)C=CC2CCC1C2O (stereo unspecified)
inactive: [1] 11.9% | [2] -2.55% | [3] 10% | [4] 19.2% | [5] 0.15% | [6] 19.6%

N/N=C(\N)N(Cc1ccccc1)c1ccccc1
inactive: [1] 10.3% | [2] 25.7% | [3] 2.85% | [4] -11.6% | [5] -2.6% | [6] 4.75%

COc1ccc(N2C(=O)C3c4[nH]c5ccccc5c4C4CC(C)(C)CC(C)(C)C4C3C2=O)cc1 (stereo unspecified)
inactive: [1] 35.9% | [2] 10.7% | [3] 13.3% | [4] -13.1% | [5] 33.1% | [6] 8.65%

N#Cc1ccc(CSC2=C(c3ccc(Cl)cc3)S/C(=C3\SC(SCc4ccc(C#N)cc4)=C(c4ccc(Cl)cc4)S3)S2)cc1
inactive: [1] -16.8% | [2] -15.3% | [3] -19.9% | [4] 7.7% | [5] -8.4% | [6] -25.9%

COn1c(-c2ccccc2)nc2c1C(=O)N(C)CN2C
inactive: [1] -14.2% | [2] 1.7% | [3] 7.3% | [4] -47.8% | [5] -6.9% | [6] 5.4%

CCOc1ccc2nc(/C=C/c3ccccc3)ccc2c1
inactive: [1] 13.9% | [2] -3.65% | [3] 13.8% | [4] -3.75% | [5] 9.85% | [6] 14.8%

Cc1cc([N+](=O)[O-])ccc1NC(=O)c1c(Cl)c(Cl)c(C(=O)Nc2ccc([N+](=O)[O-])cc2C)c(Cl)c1Cl
inactive: [1] 38.5% | [2] 28.1% | [3] 34.9% | [4] -34% | [5] 7.9% | [6] 45.1%

C=C(C)C1Cc2cc(C(C)=O)ccc2O1 (stereo unspecified)
inactive: [1] 12.7% | [2] -11.7% | [3] 9.55% | [4] 5.8% | [5] -4% | [6] -59.2%

CC(=O)OCC1OC(OCC[N+](C)(C)C)C(OC(C)=O)C(OC(C)=O)C1OC(C)=O (stereo unspecified)
inactive: [1] -1.65% | [2] 14.9% | [3] -15.6% | [4] -2.4% | [5] -7.35% | [6] 15.3%

CCN(CC)CCN1C(=O)c2cccc3cc(N)cc(c23)C1=O
inactive: [1] -1.9% | [2] -27.3% | [3] -7.4% | [4] -3.75% | [5] -9.6% | [6] 2.2%

O=C1OCC/C1=C1/Nc2ccccc2NC1=O
inactive: [1] -13.1% | [2] -24% | [3] -8.1% | [4] -22.2% | [5] -16.4% | [6] -13.8%

O=C1OC2=C(CCCCC2)C(N2CCCCC2)C12SCCCS2 (stereo unspecified)
inactive: [1] -7.9% | [2] -6.2% | [3] -5.2% | [4] -17.3% | [5] -3.25% | [6] -14.9%

CCCCCCC1CCC(O)CC1 (stereo unspecified)
inactive: [1] 22.6% | [2] 2.95% | [3] -8.05% | [4] -0.15% | [5] 12.3% | [6] 41.1%

CCOC(=O)C(=CNC(=S)Nc1ccccc1)C(=O)OCC
inactive: [1] -24.9% | [2] -22.9% | [3] -23.8% | [4] -17.1% | [5] -13.7% | [6] 2.2%

Nc1ccc2nc(-c3ccccc3)[nH]c2c1
inactive: [1] -13.8% | [2] -8.65% | [3] -13.3% | [4] 1.55% | [5] 0.6% | [6] -3.8%

COc1ccc2c(c1)C1CCCCC1SCC2=O (stereo unspecified)
inactive: [1] 1% | [2] 7.4% | [3] -1.9% | [4] -10.9% | [5] 15.8% | [6] -15.3%

O=C(O)CCCCCCc1ccc2ccccc2n1
inactive: [1] 16.8% | [2] 13.8% | [3] 16.5% | [4] 10% | [5] 7.05% | [6] -3.55%

COc1cccc(OC(=O)Nc2cccc(Cl)c2)c1
inactive: [1] 38.2% | [2] 38.4% | [3] 49.4% | [4] 38.8% | [5] 41.5% | [6] 51.6%

Cc1cc2nccnc2cc1C
inactive: [1] -48.8% | [2] -65.8% | [3] -31.4% | [4] -3.4% | [5] -65.5% | [6] -23.2%

CC(=O)N1CCCCCC1=O
inactive: [1] -30.3% | [2] -16.9% | [3] 25.4% | [4] -7.55% | [5] 1.95% | [6] -26.8%

O=C1OC(=O)C2C1C1c3ccccc3C2(O)c2ccccc21 (stereo unspecified)
inactive: [1] -1.8% | [2] -17.9% | [3] 0.2% | [4] 2.95% | [5] 6.1% | [6] -0.6%

CC(C)=C(Cl)c1c(C)cc(C)c(CC(N)=O)c1C
inactive: [1] -14.1% | [2] -3.75% | [3] -8.15% | [4] -27.2% | [5] -9.95% | [6] 10.1%

NC[C@H]1Nc2ccccc2[C@@H](O)C1O (stereo partly specified)
inactive: [1] 14.6% | [2] 6.95% | [3] 0.4% | [4] 8.9% | [5] 12.6% | [6] -12.1%

NC(=O)C1=CCCC1
inactive: [1] 6% | [2] -0.1% | [3] 0.5% | [4] 10.2% | [5] 12.8% | [6] -3.3%

O=C1N(c2cccc(F)c2)C(=O)N1c1cccc(F)c1
inactive: [1] 27.4% | [2] 3.3% | [3] -9.1% | [4] 13.2% | [5] -1.1% | [6] 5.5%

O=C1C(Cl)N(c2ccc([N+](=O)[O-])cc2)C1c1c[nH]c2ccccc12 (stereo unspecified)
inactive: [1] -4.2% | [2] -38.6% | [3] -0.3% | [4] 8.75% | [5] 19.2% | [6] -31.4%

Cc1c(-c2nc3ccccc3[nH]2)c(=O)n(-c2ccccc2)n1C
inactive: [1] -70.2% | [2] -38.1% | [3] -24.1% | [4] 7.25% | [5] -10.4% | [6] -38.9%

CCC(=O)Nc1cccc(OC(=O)NC2CCCCC2)c1
inactive: [1] 1.35% | [2] 13.1% | [3] 16.2% | [4] 1.3% | [5] 20.2% | [6] 11.1%

Cc1cccc(C)c1NC(=O)C(=O)CC(=O)/C=C/c1ccccc1
inactive: [1] -14.5% | [2] -20.2% | [3] -30.6% | [4] 3.05% | [5] -23.1% | [6] -28.7%

Cc1cccc2c3c(ccc12)C(=O)OC3=O
inactive: [1] -0.3% | [2] -2.85% | [3] 4.1% | [4] -22.3% | [5] -6.5% | [6] 4.25%

O=[N+]([O-])c1cc([N+](=O)[O-])c(C(Cl)C(Cl)c2ccccc2)cc1C(Cl)C(Cl)c1ccccc1 (stereo unspecified)
inactive: [1] 2.4% | [2] 2.55% | [3] -18.9% | [4] 7.65% | [5] 0.6% | [6] -20.4%

Cc1ccc(S(=O)(=O)OC2C(CI)OCOC(CI)C2OS(=O)(=O)c2ccc(C)cc2)cc1 (stereo unspecified)
inactive: [1] -1.05% | [2] -7.3% | [3] -6.3% | [4] -20.4% | [5] -21.6% | [6] -14.8%

OCCSCCCCCCSCCO
inactive: [1] 6.95% | [2] 1.7% | [3] 5.85% | [4] 10.6% | [5] 2.7% | [6] 5.8%

CN1CCCC2[C@@H]3CCC4=C(O)C(=O)CC[C@]4(C)C3CC[C@@]21C (stereo partly specified)
inactive: [1] 9.05% | [2] -6.05% | [3] -4% | [4] 22.1% | [5] 0.85% | [6] 18.4%
